Results filed as inconclusive are left out. Where a call stands in place of a potency, no number is given. Calls of active or inactive are those of the source. Calls come from the whole dose curve.

A short description of the test: Primary qHTS for inhibitors of MERS-S pseudo-typed particle cell entry (AID 1479149). Note: nearly all actives have a fitted effect of over 60% in size. The settings on record: MERS-S pseudotyped particle entry, luciferase; series mostly up to 57.1 µM.
In the case of `C/C(=N/NC(=O)c1ccncc1)C(=O)O`, the Potency entry is “inactive”.

`CCCCCOc1ccc(C2SC(=O)NC2=O)cc1OCC` (centres undefined): the Potency entry was “inactive”. As for `CC1(C)[C@H](C(=O)O)N2C(=O)C[C@H]2S1(=O)=O`, the Potency result was “inactive”. On to `N[C@H](C(=O)O)[C@@H](O)c1ccc(O)c(O)c1`, for which the Potency result was “inactive”. On to `O=C(O)c1ccc(OCCCOc2ccc(C(=O)O)cc2)cc1`, for which the Potency result was “inactive”. `C=CCOc1ccccc1OCC(O)CNC(C)C` (centres undefined): the Potency entry was “inactive”. The same measure, in the same setting: in the case of `CCC1Nc2cc(Cl)c(S(N)(=O)=O)cc2S(=O)(=O)N1` (centres undefined) it was “inactive”. As for `CCCc1ncc(C[n+]2ccccc2C)c(N)n1`, the Potency entry was “inactive”. Same read-out and setting: in the case of `COc1ccc2c(c1OC)C(=O)O[C@@H]2[C@H]1c2c(cc3c(c2OC)OCO3)CCN1C` it was “inactive”. Take `C/C(=C(\CCOP(=O)(O)O)SC(=O)c1ccccc1)N(C=O)Cc1cnc(C)nc1N`: the outcome is “inactive [at 5.34 µM]”. Regarding `CN(Cc1ccc(C(C)(C)C)cc1)Cc1cccc2ccccc12`, the Potency result is “inactive”. On the same count and under the same terms, in the case of `Cc1cc(C(C)(C)C)c(O)c(C)c1CC1=NCCN1` it was “inactive”. For `O=C1c2ccccc2C(=O)C1c1ccccc1`, the Potency entry is “inactive”. Consider `C[C@]12C=CC(=O)C=C1CC[C@H]1[C@@H]3C[C@@H](O)[C@](O)(C(=O)CO)[C@@]3(C)C[C@H](O)[C@@]12F`, for which the Potency entry is “inactive”. As for `O=C(CCCCCCCCC#CI)Oc1ccccc1`, the Potency result is “inactive”. For the compound `O=c1ccc2ccccc2o1`, the Potency result was “inactive”.

On to `Cc1ccc(C(=O)Oc2ccc(C(O)CNC(C)(C)C)cc2OC(=O)c2ccc(C)cc2)cc1` (centres undefined), for which the Potency entry is “inactive”. As for `CCCCC1(COC(=O)CCC(=O)O)C(=O)N(c2ccccc2)N(c2ccccc2)C1=O`, the Potency result was “inactive”. Turning to `C#C[C@]1(O)CC[C@H]2[C@@H]3CCc4cc(OC)ccc4[C@H]3CC[C@@]21C`, the Potency result is “inactive”.

These data come from PubChem BioAssay (NCATS).
